The text below walks through data of PubChem BioAssay (NCI).

A short description of test [1]: NCI Yeast Anticancer Drug Screen. Data for the rad50 strain (AID 155).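 Note: 0% = growth of vehicle-only cultures of the same strain.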 The following applies: S. cerevisiae rad50 strain growth inhibition; at 50.0 µM; hits give high values. The method in brief: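 Growth of the mutant yeast was measured after compound exposure and referenced to vehicle-treated cultures.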
Test [2] is described as follows: NCI Yeast Anticancer Drug Screen. Data for the mec2-1 strain (AID 157). The following applies: S. cerevisiae mec2-1 strain, at 50.0 µM, hits give high values. The method in brief: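 mec2-1 yeast strain, carrying an alteration in DNA damage repair or cell cycle control, was exposed to compounds; growth inhibition was measured relative to vehicle-treated controls.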

Test [3] in a line: NCI Yeast Anticancer Drug Screen. Data for the sgs1 mgt1 strain (AID 161).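 Note: 0% = growth of cultures given vehicle only.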 The following applies: S. cerevisiae sgs1 mgt1 strain, at 50.0 µM, hits give high values. The method in brief: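 Compounds are added to genetically altered yeast, and growth is compared with cultures given vehicle alone to give percent inhibition.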
Test [4] can be described thus: NCI Yeast Anticancer Drug Screen. Data for the cln2 rad14 strain (AID 165).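 Note: 0% = growth equal to vehicle treated cultures.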 The following applies: S. cerevisiae cln2 rad14 strain, at 50.0 µM, hits give high values. Summed up: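 Yeast carrying cln2 and rad14 alterations (cell cycle control and DNA damage repair) were exposed to compounds. Growth inhibition was measured against vehicle-treated controls.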
Test [5] is described as follows: NCI Yeast Anticancer Drug Screen. Data for the bub3 strain (AID 167). The following applies: S. cerevisiae bub3 mutant strain, at 50.0 µM, hits give high values. Summed up:
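Whole-cell yeast assay. The mutant strain was incubated with compounds, and growth inhibition was determined by comparison with vehicle-treated cells.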

Test [6] in a line: NCI Yeast Anticancer Drug Screen. Data for the mlh1 rad18 strain (AID 175). The following applies: S. cerevisiae mlh1 rad18 strain growth inhibition; at 50.0 µM; hits give high values. The method in brief:
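Growth inhibition of the yeast strain was measured after compound exposure and expressed relative to vehicle-treated controls. The strain carries defined defects in DNA damage repair.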

About 79,000 compounds went through this panel and 15% of them were active in at least one assay; those are over-represented in the sample as a whole. Unmarked numbers belong to inactive results. Calls of active or inactive are those of the source. Cut-off read from the data, not from the text of the source: active = growth inhibition above about 70%; inactive = the rest.

As to `COC(=O)C1(CC(=O)c2cccc3ccccc23)NC(=S)NC(=O)C1C#N` (centres undefined), the growth inhibition in test [1] was 0.55%; in test [2], 15.7%; in test [3], -17.4%; in test [4], -13.3%; in test [5] it was -0.7%; in test [6] it was -9.35%.
Take `NNc1cc(=O)[nH]c(N)n1`: the growth inhibition in test [1] was -17.6%; in test [2], -18.6%; in test [3], -31.2%; in test [4], -19.1%; in test [5], -6.95%; in test [6], -29.9%.
Take `O=C(OC1COC(n2c(=O)oc3cc(Br)c(Cl)cc32)C(OC(=O)c2ccccc2)C1OC(=O)c1ccccc1)c1ccccc1` (centres undefined): the growth inhibition was 4.55% in test [1]; -2.25% in test [2]; -8.15% in test [3]; -3.05% in test [4]; 4.85% in test [5]; 14.4% in test [6].
Regarding `OCc1cc2ccc3ccccc3c2[nH]1`, the growth inhibition was 25.3% in test [1]; 24.9% in test [2]; 47.9% in test [3]; 2.65% in test [4]; 25.5% in test [5]; 25.6% in test [6].
On to `COc1cc2c(cc1O)CCN[C@@]21CS[C@H]2c3c(OC(C)=O)c(C)c4c(c3C(COC1=O)N1C2C2NC(Cc3cc(C)c(OC)c(O)c32)[C@@H]1O)OCO4` (some centres undefined), for which the growth inhibition in test [1] is 91.5% (active); in test [2], 94% (active); in test [3], 93.7% (active); in test [4] it was 91.5% (active); in test [5], 92.2% (active); in test [6], 91.2% (active).
As for `O=C(Nc1ccccc1)c1nccc2ccccc12`, the growth inhibition is 1.45% in test [1]; 13% in test [2]; -6.45% in test [3]; -17.1% in test [4]; 9.4% in test [5]; -3.95% in test [6].
On to `N#Cc1c[nH]c2cccc([N+](=O)[O-])c12` (tested in a mixture with another compound), for which the growth inhibition was 7.95% in test [1]; -10.9% in test [2]; 7.8% in test [3]; 17.9% in test [4]; 13.4% in test [5]; -2.8% in test [6].
`O=C1OC(Cc2ccccc2)=N/C1=C/c1ccccc1`: the growth inhibition is 9.05% in test [1]; 0.8% in test [2]; 1.15% in test [3]; -9% in test [4]; 2.7% in test [5]; 4.55% in test [6].
In the case of `NNC(=S)N/N=C/C(Cl)=C(\Cl)C(=O)O`, the growth inhibition was -2.2% in test [1]; -13.2% in test [2]; 1.8% in test [3]; -2% in test [4]; 0.1% in test [5]; -1.75% in test [6].
Regarding `c1cc(CNCCN2CCNCC2)ccn1`, the growth inhibition in test [1] was 7.45%; in test [2] it was -34.2%; in test [3], -3.7%; in test [4], -1.9%; in test [5], -48.9%; in test [6] it was 16.8%.
With `Cn1c(=O)oc2cc(C(=O)CN3CCN(Cc4ccc5c(c4)OCO5)CC3)c(Cl)cc21`, the growth inhibition in test [1] was 29.5%; in test [2], 26.4%; in test [3], 61.8%; in test [4], 26.1%; in test [5] it was 53.4%; in test [6], 23.1%.
On to `Clc1ccc(C2=CSC3=NCCN23)cc1`, for which the growth inhibition in test [1] was 3.45%; in test [2], -1.4%; in test [3], -9.55%; in test [4], -97.3%; in test [5], 16.4%; in test [6], 1.25%.
Take `CC1=CC(=O)/C(=C/N2C(=O)CNC2=S)C(=O)O1`: the growth inhibition in test [1] was -49.1%; in test [2], -37.1%; in test [3], -13.8%; in test [4], 15.4%; in test [5] it was -4.25%; in test [6], -45.1%.
Turning to `O=NN(CCF)C(=O)N[C@H]1CCCC[C@H]1O`, the growth inhibition in test [1] is -15.7%; in test [2] it was -19.1%; in test [3] it was -27.1%; in test [4], 2.75%; in test [5] it was -15.9%; in test [6] it was 1.45%.
On to `CCOC(=O)C(CCN(C)C)C(=O)OCC`, for which the growth inhibition in test [1] was 5.75%; in test [2] it was -10.2%; in test [3], 2.8%; in test [4] it was 1.1%; in test [5], -23.1%; in test [6], 14.2%.
For the molecule `COC(C(=O)CN(C)C)(c1ccccc1)c1ccccc1`, the growth inhibition in test [1] is 4%; in test [2], -11.1%; in test [3], -1.85%; in test [4], 6.45%; in test [5], -26.8%; in test [6], 23.5%.
With `COC(=O)c1ccccc1/C=C1\Cc2ccc3c(c2C1=O)CCCC3`, the growth inhibition in test [1] is -30.9%; in test [2], -52.6%; in test [3], -18.9%; in test [4], -7.4%; in test [5], 5.6%; in test [6], -25.2%.
For the molecule `CC(C)(C)C1=CC(=O)C(C#N)(C(C)(C)C)C1=O` (centres undefined), the growth inhibition was 11.2% in test [1]; -5.7% in test [2]; 7.15% in test [3]; -36% in test [4]; 1.6% in test [5]; 6.55% in test [6].
`O=C(O)c1c(Br)c(Br)c(Br)c(Br)c1C(=O)Nc1ccc(Cl)c(Cl)c1`: the growth inhibition is -1.05% in test [1]; 5.15% in test [2]; -0.75% in test [3]; -11.1% in test [4]; 0% in test [5]; -21% in test [6].
For the molecule `CC(=O)CC(=O)Nc1ccc(Cc2ccc(NC(C)=O)cc2)cc1`, the growth inhibition was 8.3% in test [1]; 9.8% in test [2]; 10% in test [3]; 5.55% in test [4]; 2.8% in test [5]; 21.8% in test [6].
In the case of `Cc1c(Cl)cccc1NC(=O)C(=O)C1C(=O)CC(C)(C)CC1=O`, the growth inhibition is 10.6% in test [1]; 6.8% in test [2]; -1.2% in test [3]; 7.85% in test [4]; 15.2% in test [5]; 18.8% in test [6].
In the case of `COC(=O)c1cnccn1`, the growth inhibition was -3.3% in test [1]; -1.35% in test [2]; -3.85% in test [3]; -27.4% in test [4]; 0.75% in test [5]; -6.3% in test [6].
`O=c1ccc2c(O)cc(O)cc2o1`: the growth inhibition in test [1] is -8.9%; in test [2] it was -5.9%; in test [3], -13.7%; in test [4] it was 5.05%; in test [5], 8.35%; in test [6], -8.5%.
With `O=C(Oc1ccc2ccccc2c1)c1ccccc1`, the growth inhibition in test [1] is 28.4%; in test [2] it was 4.4%; in test [3], 28.4%; in test [4], 21.9%; in test [5] it was 2.7%; in test [6], 10.1%.
`CCOC(=O)C(NC(=O)CC(C)C)(N1CCN(c2cc3c(cc2F)c(=O)c(C(=O)O)cn3C2CC2)CC1)C(F)(F)F` (centres undefined): the growth inhibition is -5.8% in test [1]; -26.3% in test [2]; -0.2% in test [3]; 12.5% in test [4]; -24.9% in test [5]; -17.9% in test [6].
In the case of `CCOc1ccccc1C(=O)N(CC)CC`, the growth inhibition was -8.55% in test [1]; -3.2% in test [2]; -4.6% in test [3]; -5.85% in test [4]; -9.8% in test [5]; -5.65% in test [6].
On to `CCOc1ccccc1NC(=O)C(=O)c1c(O)c2ccc(O)cc2oc1=O`, for which the growth inhibition in test [1] is 25.7%; in test [2] it was 9.55%; in test [3], 4.8%; in test [4], 1.8%; in test [5], -3.25%; in test [6], -1.75%.
Regarding `CNc1nc(C(F)(F)F)nc(Cl)c1N`, the growth inhibition is 10% in test [1]; 2.5% in test [2]; 13.4% in test [3]; -7.95% in test [4]; 15.3% in test [5]; 7.4% in test [6].
As to `S=C(Nc1ccccc1)N1N=C2c3ccccc3CC[C@H]2[C@@H]1c1ccccc1`, the growth inhibition was -24.3% in test [1]; -37.9% in test [2]; -37.5% in test [3]; -1% in test [4]; -28.2% in test [5]; -58.5% in test [6].
For `O=C1NC2(CCN(CCc3ccccc3)CC2)Oc2ccccc21`, the growth inhibition in test [1] was 28.9%; in test [2], -10.2%; in test [3] it was 15.7%; in test [4] it was 17.6%; in test [5], 11.5%; in test [6], 11.1%.
Regarding `COc1ccc(N2N=NCC2c2ccccc2[N+](=O)[O-])cc1` (centres undefined), the growth inhibition in test [1] was -10.6%; in test [2], -11.9%; in test [3], 14.2%; in test [4] it was -37.4%; in test [5] it was 13.6%; in test [6] it was 20.4%.
In the case of `O=c1oc2cc(O)ccc2cc1-c1nc2ccccc2o1`, the growth inhibition in test [1] was -2.1%; in test [2], -10.8%; in test [3], -31.2%; in test [4] it was 14.1%; in test [5], 2.75%; in test [6], -4.1%.
Turning to `Cc1ccc(N=C(N)N)cc1`, the growth inhibition in test [1] is -1.25%; in test [2], 0.3%; in test [3], 1.05%; in test [4], 12.3%; in test [5], 0.7%; in test [6] it was -1.8%.
Take `CCCCCCCC[N+](C)([O-])CCCCCC[N+](C)([O-])CCCCCCCC` (centres undefined): the growth inhibition in test [1] was 63.6%; in test [2], 25.2%; in test [3] it was 69.8%; in test [4] it was 66.8%; in test [5], 5.85%; in test [6], 76.2% (active).
On to `Clc1ccc(N[P+](c2ccccc2)(c2ccccc2)c2ccccc2)cc1.[Cl][Fe]([Cl])([Cl])[Cl]`, for which the growth inhibition is 39.3% in test [1]; 12% in test [2]; 45.4% in test [3]; 5% in test [4]; 5.8% in test [5]; 17.8% in test [6].
`CC(C)CCNc1ncnc2[nH]ncc12`: the growth inhibition in test [1] was -16.5%; in test [2] it was -31.7%; in test [3], -26.2%; in test [4], -35.1%; in test [5], -13.8%; in test [6], -18.4%.
Consider `O=c1[nH]c(Nc2ccc(Cl)c(C(F)(F)F)c2)nc2nc[nH]c12`, for which the growth inhibition was 17.7% in test [1]; 7.55% in test [2]; -9.5% in test [3]; 9.9% in test [4]; 8.45% in test [5]; 23.1% in test [6].
Regarding `CC(=O)NC(CC(=O)O)C(=O)Nc1ccccc1` (centres undefined), the growth inhibition in test [1] was 13.8%; in test [2] it was 36.8%; in test [3], 16.6%; in test [4], 13.6%; in test [5], 8.9%; in test [6], 13.4%.
For `Nc1cccc2nsnc12`, the growth inhibition is 3% in test [1]; -36.6% in test [2]; -42.2% in test [3]; 30.1% in test [4]; -5.05% in test [5]; -15.7% in test [6].
